# PubChem BioAssay (NCI)
# This is part of a sample that, as a whole, favours compounds with a hit. Of some 83,000 tested, about 20% had one in any assay.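 Single-concentration screen, 48 h exposure, 96-well plates. Endpoint: percent growth. Below 10 = active.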 Unmarked numbers belong to inactive results. Active and inactive are the calls of the source.
# Test system: ACHN renal
# Assay: NCI-60 one-dose screen, 48 h (100 = growth as untreated, 0 = no growth, -100 = all killed)
# Conditions: 10 µM unless noted
# Description: Growth inhibition of the ACHN human tumor cell line is measured as a screen for anti-cancer activity. Cells are grown in 96 well plates and exposed to the test compound for 48 hours. Compounds are tested at a single concentration, which is 10^-5 M for most compounds. The reported endpoint is percent growth (GI% or GIPRCNT), where numbers from 0 - 100% represent growth inhibition, and numbers from -100% - 0 represent cell death. For example, a value of 40 represents 60% growth inhibition. A value of 0 means no net growth occurred over the course of the experiment. A value of -40 indicates 40% of cells at the beginning of the experiment died by the end of the experiment. A value of -100 means all cells are dead at the end of the experiment.
# NCI-60 Human Tumor Cell Lines Screen was performed using the standard one-dose NCI protocol, which is described in more detail at https://dtp.cancer.gov/discovery_development/nci-60/default.htm.
# Compounds with GIPRCNT values below 10 were considered active. Activity score was based on GIPRCNT using the following formula: […]
# Score is 0 for GIPRCNT values of 100 or above, 50 for GIPRCNT values of 0, and 100 for GIPRCNT values of -100.
row,SMILES,growth
1,O=C1C2=C(C(=O)c3c(O)ccc(O)c31)N(c1ccc(N3CCOCC3)nc1)Cc1ccccc1O2,-100% (active)
2,COCCOCCOCc1n(Cc2ccc3ccccc3n2)c2ccccc2[n+]1Cc1ccc2ccccc2c1,71.1%
3,CCOC(=O)c1ccccc1SC(C[N+](=O)[O-])c1ccccc1 (stereo not given),88.7%
4,Cc1[nH]nc2ccc3nc(-c4ccc5[nH]ncc5c4)c4c(c3c12)CCCC4,6.93% (active)
5,Cn1nc(C(F)(F)F)cc1-c1c[nH]c(OCc2ccc(Cl)cc2)c(-c2ccc(Cl)c(C(F)(F)F)c2)c1=O,-15.8% (active)
6,CCNS(=O)(=O)c1ccc(C)cc1,96.4%
7,COc1ccc(/C=c2\c(=O)n(-c3ccccc3)c3nn4c(n23)=NNC42CCCCC2)cc1,90.5%
8,O=c1c2sc3ncc(Cl)cc3c2nnn1-c1cccc(Cl)c1,46.1%
9,CC1=NC(c2ccc(Cl)cc2)C2=C(N1)/C(=C/c1ccc(Cl)cc1)CCC2 (stereo not given),102%
10,Cc1cc(NC(=O)C2c3ccccc3C(=O)N(CC(C)C)C2c2cccs2)no1 (stereo not given),0.299% (active)
11,CCOC(=O)C1=C(C)NC(SCc2nnc(-c3ccc(Cl)cc3)o2)=NC1c1ccc(Br)cc1 (stereo not given),69.7%
12,COc1ccc2[nH]c(O)c(/C=c3/ccc4c(c3)N=C(c3ccc(F)cc3)N=4)c2c1,31.2%
13,O=C1c2ccccc2C(=O)c2c1oc1ccc3ccccc3c21,79.4%
14,Clc1ccc(-c2nc(Br)cn3ccnc23)cc1,83.4%
15,O=[N+]([O-])c1cccc([I+]c2ccccc2)c1,63.3%
16,CCCCN(CCCC)CCC(O)c1cc2ccc(C(F)(F)F)cc2c2cc(C(F)(F)F)ccc12 (stereo not given),49.9%
17,CCCCCc1c(C)[nH]c(/C=C2\N=C(c3ccc[nH]3)C=C2CC)c1C,-94.7% (active)
18,CN(C)c1ccc(C(c2ccccc2)c2ccc(N(C)C)cc2)cc1,97.9%
19,COc1ccc(C2C=C(c3ccc(Cl)cc3)N=C3SC=CN32)cc1 (stereo not given),107%
20,COc1ccc(NC(=O)c2ccc(C(F)(F)F)nc2Nc2ccc(Cl)cc2C)cc1Cl,14.5%

row,SMILES,growth
1,CCCCNCC(O)c1cc2c(Cl)cc(Cl)cc2c2cc(C(F)(F)F)ccc12 (stereo not given),-78.7% (active)
2,C=CCn1c(SCC(=O)Nc2ccc(/C(C)=N\O)cc2)nnc1-c1cc(-c2ccc(Cl)cc2)nc2ccccc12,20.2%
3,CCCc1n(Cc2ccc3ccccc3c2)c2ccccc2[n+]1Cc1ccc2ccccc2c1,3.74% (active)
4,Fc1cc(-c2nnc3sc(-c4ccc(Cl)cc4)nn23)c(Cl)cc1Cl,101%
5,C/C(=C\C(=N\N=C(N)N)c1ccc(Cl)cc1)c1ccc(Cl)cc1,-85.8% (active)
6,CC1=C(O)C(=O)C(c2c(C)cc(C)c(Br)c2C)=C(O)C1=O,54%
7,CCc1ccc2c(c1)N(CCO)C1=C(C(=O)OC1)C2c1cccc(Cl)c1 (stereo not given),42%
8,[Ag].[Ag].[NH-]S(=O)(=O)c1ccc(N=Nc2cc(N=Nc3ccc(S([NH-])(=O)=O)cc3)c3c(NC(=O)C(Cl)Cl)cccc3c2OC(=O)C(Cl)Cl)cc1.[c-]1nccs1.[c-]1nccs1,52.3%
9,Brc1ccccc1Cn1c(-c2cncs2)nc2ccccc21,72.8%
10,C/C(=N\NC(=S)N1CCCCC1)c1ccccn1,17.3%
11,NCCCOc1cc2ccccc2cc1C(=O)NCCCOc1cc2ccccc2cc1C(=O)Nc1ccc(Cl)cc1O,-95.9% (active)
12,F,23.6% [6.87 mM]
13,COc1ccc2c(c1)CCCC21C(=O)Nc2ccccc21 (stereo not given),105%
14,COc1cc(C2CC(c3cccc(Nc4ccnc5cc(Cl)ccc45)c3)=NN2c2ccc(Cl)cc2)cc(OC)c1OC (stereo not given),41.5%
15,O=C(OCc1ccc2c(Br)cc(Br)c(O)c2n1)c1cc2ccccc2[nH]1,-100% (active)
16,C#CC[C@@H]1C[C@]2(C)[C@H]3CC[C@@H]4[C@H]5C(C(=C)C)CC[C@]5(C(=O)NCCN(CCN)CCN)CC[C@@]4(C)[C@]3(C)CC[C@H]2C(C)(C)[C@H]1OC(C)=O (stereo not given in full),91.3%
17,O=C(Nc1ccc(Oc2ccc(Nc3nc4ccccc4s3)cc2)cc1)Nc1ccc(Cl)c(C(F)(F)F)c1,3.09% (active)
18,COc1ccc(C2CC(c3ccc(Nc4ccnc5cc(Cl)ccc45)cc3)=NN2c2ccccc2)cc1 (stereo not given),97.2%
19,c1ccc(C2=Nc3ccccc3SC2)cc1,95.4%
20,Cc1cc(C)c2c(n1)sc1c(Nc3ccc(Cl)cc3Cl)ncnc12,11.7%
